# High-throughput results deposited in PubChem by University of Kansas High Throughput Screening Laboratory.
# Sampled rows, rich in hits. Any-hit rate of the full collection: about 3.6%.
# Pf apPOL inh – Pf-apPOL DNA polymerase inhibition; Recombinant Pf-apPOL, molecular beacon fluorescence, 1.5 h; inhibition, % at 10 µM; 210,000 tested, 0.25% active; AID 1794808
# mHTT CaM bind – disrupts binding of mutant huntingtin to calmodulin. P42858. AlphaScreen His-mHTT/GST-CaM binding, luminescence. inhibition, % at 15 µM. 190,000 tested, 3.6% active. AID 1671202;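 note: 0% = both proteins with DMSO and 100% = one protein alone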
# Active calls of the source: *; i = inactive; . = no result given; ! = not active in a repeat. Cut-off read from the data, not from the text of the source: active = inhibition above about 50%; inactive = the rest.
SMILES,Pf apPOL inh,mHTT CaM bind
CC1=C(C(=O)Nc2cc(C)ccc2C)C2(CCCCC2)OC1=O,0,-12
O=C(CSc1nc2ccc(NC(=O)c3ccc([N+](=O)[O-])cc3)cc2s1)NCC1CCCO1 (stereo not drawn),-13,8
COc1ccccc1NC(=O)c1cccc(N2CCNC(c3ccccc3)C2)n1 (stereo not drawn),-9,72*
COc1ccccc1N1CCN(S(=O)(=O)c2ccc3[nH]c4c(c3c2)CCCC4)CC1,-5,50*
O=[N+]([O-])c1cccc(-c2csc(=Nc3ccccc3)n2-c2ccccc2)c1,-10,.
COc1ccc(NC(=O)CN2C(=O)C(c3ccccc3)=NC23CCCCCC3)cc1,-11,9
COCCn1cc2c3c(cccc31)CN(C(=O)NCc1ccccc1)CC2,-1,6
O=C1NC(c2ccc(O)cc2)Nc2sc3c(c21)CCCC3 (stereo not drawn),-1,57*
CC(C)CC(=O)N1CCc2cn(C)c3cccc(c23)C1,-5,10
CCCCNC(=O)c1sc2ncn(CC(=O)Nc3cccc(C(F)(F)F)c3)c(=O)c2c1C,-4,68*
COc1cc(O)c(C(CCN2CCN(c3ccccc3)CC2)c2ccc(N(C)C)cc2)c(OC)c1 (stereo not drawn),-2,97*
O=C(Nc1nc(-c2cccnc2)cs1)c1ccc(S(=O)(=O)N2CCc3ccccc32)cc1,-5,9
O=C(NCc1ccccc1)C1CCc2nc(N3CCN(C(=O)C4CCC4)CC3)sc2C1 (stereo not drawn),2,1
COc1cc2c(cc1OC)C(COc1ccccc1OC)N(C(=O)c1c(F)cccc1F)CC2 (stereo not drawn),-6,31
CCN(C)c1nc(-c2ccccc2Cl)c2c(N)n(-c3ccccc3)nc2n1,0,20
N#CSC(CS(=O)(=O)c1cccc([N+](=O)[O-])c1)c1ccccc1 (stereo not drawn),-7,94*
Cc1cc(C2CCCN2Cc2cccc(OCc3ccccc3)c2)on1 (stereo not drawn),2,-25
CN1C(=O)c2cccnc2Sc2cc(C(=O)NCc3cccc(Cl)c3)ccc21,-15,52*
Cc1ccccc1NC(=O)c1ccc(C(=O)Nc2ccccc2C)cc1,61*,-5
CN1C(=CC=C2C(=O)Oc3ccccc3C2=O)C(C)(C)c2ccccc21,i,-7
COc1ccccc1/C=C1N=C(/C=C/c2ccc(Cl)cc2Cl)OC\1=O,-3,19
CC(C)NC(=O)N1CCCC(c2cccc(C(=O)NCc3ccc(C(F)(F)F)cc3)c2)C1 (stereo not drawn),-1,6
O=C(CSCc1ccc(F)cc1)N1CCC2(CC1)Nc1cc(F)ccc1-n1cccc12,-1,100*
Cc1cc(NC(=O)Cc2csc(NC(=O)c3ncccn3)n2)no1,-2,100*
Cc1cc(/C=C2\SC(=O)NC2=O)c(C)n1-c1ccc(I)cc1,7,12
SMILES,Pf apPOL inh,mHTT CaM bind
COc1cc(OC)c(CNC2CCCC2)cc1Br,2,-3
CC(C(=O)N1CCOCC1)N(c1ccc(Oc2ccccc2)cc1)S(C)(=O)=O (stereo not drawn),-2,1
C=CCc1cccc(C=Nc2ccc(Br)cc2)c1O,-3,1
CCOc1ccc(C(=O)Nc2ccc(NC(=O)C(C)C)cc2)cc1Cl,-1,0
Cc1ccc(Nc2c(C(=O)NCc3ccc(F)cc3)cnc3c2c(C)nn3C)cc1,-4,94*
COc1ccc(C2=C/C(=C/c3ccc(OC)c(OC)c3)C(=O)O2)cc1,-1,6
CCN1CCN(CC(=O)N2N=C(c3ccc(F)cc3)CC2c2cccn2C)CC1 (stereo not drawn),-4,98*
O=C(Cc1cccs1)OCc1cc(-c2ccc(F)cc2F)on1,2,-99
CSc1ccc(C2Nc3ccccc3NC3=C2C(=O)CC(c2cccs2)C3)cc1 (stereo not drawn),-11,54*
CC(C)c1c(O)nc2n(c1=O)CCCS2,-2,-3
COCCNC(=O)c1cnn2c(C)c(Cc3ccc(F)cc3)c(C)nc12,-9,19
CC1C(=O)N2CCCc3cc(NC(=O)COc4ccc5ccccc5c4)cc1c32 (stereo not drawn),-12,52*
Cc1nn(C)c2c(=O)n(CC(=O)NCc3cccc(C(F)(F)F)c3)ccc12,1,-6
Nc1cccc(S(=O)(=O)N2CCCC2)c1,1,-1
NC(=O)c1ccc(NC(=O)c2cccc(Br)c2)cc1,-2,4
CCn1c(CCNC(=O)c2cccc(N(C)C)c2)nc2c(C)cccc2c1=O,1,59*
O=C1NC(=O)/C(=C/c2ccccc2Br)S1,5,-3
CCC(C)NC(=O)C1CCN(c2cncnc2N2CCCC2)CC1 (stereo not drawn),-10,-1
CC(=O)N1CCc2c(sc(NC(=O)c3sc4ccccc4c3Cl)c2C#N)C1,-23,61*
Cc1c(C(=O)Nc2cc(C(F)(F)F)ccc2Cl)cccc1[N+](=O)[O-],2,-3
N#C/C(=C\c1ccc(-c2ccccc2F)o1)c1nn(CCO)c(N)c1C#N,-1,12
COc1ccc(-c2csc(Nc3cccnc3)n2)cc1,11,.
CCN1CCn2cc(C(=O)N3CCN(c4ccc(Cl)cc4)CC3)nc2C1,-6,44
CC1=NN(C(=O)c2ccccc2Br)C(O)(c2ccccc2)C1 (stereo not drawn),-3,1
COCCN1CCC(N2CCCN(S(=O)(=O)c3cccs3)CC2)C1=O (stereo not drawn),-2,5
SMILES,Pf apPOL inh,mHTT CaM bind
CCC(c1ccccc1)c1nc(-c2cccc([N+](=O)[O-])c2)no1 (stereo not drawn),-7,2
CC1Cn2cc(-c3ccc([N+](=O)[O-])cc3)nc2S1 (stereo not drawn),51*,18
Cc1ccc(C2=NN(C(=O)CN3CCOCC3)C(c3ccccc3C)C2)cc1C (stereo not drawn),-1,51*
O=C(CSCc1ccccc1)Nc1nnc(SCC(=O)N2CCOCC2)s1,-6,-17
O=C(CSc1ccc(F)cc1)Nc1cc(-c2ccco2)nn1CCO,-3,69*
O=c1[nH]c2ccc(N=Cc3cc([N+](=O)[O-])c(Cl)cc3Cl)cc2[nH]1,0,94*
Cc1ccc(C(=O)N2CC(=O)Nc3ccc(F)cc3C2c2ccc(F)cc2)cc1C (stereo not drawn),-3,11
Cc1ccc(NC(=O)c2[nH]c3cc(C)sc3c2CN(C)C)c(Cl)c1,0,2
CC(C)CNC(=O)c1cccc(C2CCCN(C(=O)NC(C)C)C2)c1 (stereo not drawn),2,2
CC(CCc1ccccc1)NC(=O)C(=O)NCc1ccccc1Cl (stereo not drawn),1,1
Cc1ccc(N=Cc2cc3c(cc2[N+](=O)[O-])OCO3)cc1Br,-9,69*
COc1ccc(OC)c(C2C=C(c3cccc(Br)c3)Nc3nnnn32)c1 (stereo not drawn),9,56*
COc1ccc(-c2csc(=Nc3ccccc3)n2CCCN(C)C)cc1,2,45
Cc1ccc(C(C#N)=C2C=C(Br)C(=NO)C=C2Cl)cc1,-11,.
Cc1ccc(C(c2ccc(C)o2)c2cccc([N+](=O)[O-])c2O)o1,-8,79*
